Shown are actives, neighbours in structure and some others; about 22% of the full set was active somewhere.
LmPK inhibitor = inhibitors of Leishmania mexicana pyruvate kinase | purified LmPK, Kinase-Glo ATP luminescence, 1 h | 0.37% of 290,000 active | AID 1721 | Potency, µM (series often up to 57.5 µM), inactives show at the top dose activity change, negative = inhibition, most hits filed as inhibitors | Q27686; further: potency means the concentration at half of the fitted maximal effect; on the % scale 0 is the no-effect control and ±100 the full control effect
Target sequence (Q27686 whole entry, looked up): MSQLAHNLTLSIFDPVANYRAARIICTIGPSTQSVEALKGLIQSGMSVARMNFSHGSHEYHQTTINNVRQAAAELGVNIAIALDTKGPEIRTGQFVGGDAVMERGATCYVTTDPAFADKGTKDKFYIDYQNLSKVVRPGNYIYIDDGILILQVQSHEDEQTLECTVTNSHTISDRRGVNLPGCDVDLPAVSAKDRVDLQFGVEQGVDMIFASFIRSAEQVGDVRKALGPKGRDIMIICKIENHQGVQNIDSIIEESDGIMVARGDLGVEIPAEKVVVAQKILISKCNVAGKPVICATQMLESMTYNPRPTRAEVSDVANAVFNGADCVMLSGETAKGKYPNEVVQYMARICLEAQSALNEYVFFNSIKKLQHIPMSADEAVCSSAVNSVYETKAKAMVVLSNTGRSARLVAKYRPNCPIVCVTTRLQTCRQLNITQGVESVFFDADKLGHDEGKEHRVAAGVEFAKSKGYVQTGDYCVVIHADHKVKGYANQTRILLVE
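Pyruvate kinase activity monitored as ATP production (luciferase luminescence). Conditions: 0.1 nM enzyme, 0.5 mM PEP, 0.1 mM ADP, 1 h, RT; normalized against uninhibited and no-enzyme wells.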
Pf growth 96h = P. falciparum growth inhibition at 96 hour, primary screen for plastid delayed-death inhibitors. P. falciparum luciferase reporter growth, 96 h. Potency, µM (top dose mostly 28.7 µM), for the others: top-dose activity change, negative = inhibition, actives largely listed as inhibitors. 6.9% of 320,000 active. AID 504834; further: potency means the concentration at half of the fitted maximal effect; on the % scale 0 is the no-effect control and ±100 the full control effect
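Cell-based qHTS: luciferase-tagged P. falciparum in erythrocytes (2% hematocrit, 0.05% parasitemia final) incubated with compounds for 96 hours, 37 C, 5% CO2; luciferase detection reagent then added and luminescence measured.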
Pf growth 48h = P. falciparum growth inhibition at 48 hours (one generation); P. falciparum luciferase growth in erythrocytes, 48 h; Potency, µM (doses to about 28.7 µM), without a hit: at the highest dose activity change, negative = inhibition, usual class: inhibitors; 5.9% of 310,000 active; further: potency means the concentration at half of the fitted maximal effect; on the % scale 0 is the no-effect control and ±100 the full control effect
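Firefly luciferase activity from engineered P. falciparum reports growth; inhibitors lower the luminescent signal. Cultures contained 2% hematocrit erythrocytes at 0.1% final parasitemia.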
CHX counter = affects cycloheximide protein synthesis inhibition readout, counter-screen. 12% of 300,000 active. cell reporter, cycloheximide protein synthesis inhibition counterscreen. AID 2314. max response, %; in the data active means max response mostly above about 13%, no sharp cut-off; inactive means mostly below about 14%; further: read at 38.3 µM for the half of the compounds with a filed dose; 0% is about no effect
Shiga toxin inh = blocks Shiga toxin action in Vero cells. Vero cells, Shiga toxin protein synthesis inhibition reporter. inhibition, % at 38.7 µM. 9.2% of 290,000 active. AID 2315; in the data active means inhibition mostly above about 28%, no sharp cut-off; inactive means mostly below about 43%; further: 0% is about no effect
Active calls of the source: *; i = inactive; u = inconclusive; x = not tested or not shown; + = active, no number; [ ] = dose if it differs, or a comment. Unless noted, the call rests on the fitted dose curve; in most records, active means well fitted inhibition curve with a large enough effect; inconclusive means small, poorly fitted or top-dose-only effect, or another doubt; inactive means no such curve, though single readings can be large or run the other way.

SMILES	LmPK inhibitor	Pf growth 96h	Pf growth 48h	CHX counter	Shiga toxin inh
O=C(O)c1ccccc1C(=O)c1cccs1	1%	-4%	2%	-3	-7
O=C1NC2(CCCCC2)N=C1c1ccc(F)cc1	-2%	22%	u	2	30
O=c1c(-c2ccccc2)c1-c1ccccc1	2%	5.4µM*	6.7µM*	65*	104*
O=C(Nc1ccc(Cl)cn1)c1ccc(COc2ccccc2Br)o1	7%	-2%	79%	61*	162*
O=C(CCSCCc1ccccn1)Nc1cccc([N+](=O)[O-])c1	1%	0%	-6%	25	38
CCOC(=O)CNC(=O)CSc1nnc(NC(=O)c2ccccc2Cl)s1	-20%	34%	6%	29*	59*
CCN(C(=O)CCN1C(=O)S/C(=C\c2ccccc2)C1=O)C1CCS(=O)(=O)C1 (configuration not stated)	-2%	u	-15%	-7	12
CCN(Cc1nc2ccccc2c(=O)[nH]1)C(=O)COc1ccccc1-c1ccccc1	x	9.3µM*	13µM*	x	x
CCOC(=O)c1ccc(N2CCN(c3ccccc3F)CC2)c(NC(=O)Nc2cccc(OC)c2)c1	1%	u	5.2µM*	4	-6
CCOC(=O)C1CCN(C(=O)Cn2nc(C)n3c(cc4cc(F)ccc43)c2=O)CC1	1%	42%	4%	-3	1
O=[N+]([O-])c1cc(Cl)cc(/C=N/NC(=S)Nc2ccc(S(=O)(=O)N3CCOCC3)cc2)c1O	-13%	u	0.47µM*	1	-8
CC#CC(=O)N1CCCC(Cc2cccc(OC)c2)(C(=O)OCC)C1 (configuration not stated)	-2%	6.6µM*	u	43*	33*
CC(C)c1c(C(=O)N/N=C/c2ccc(C(F)(F)F)cc2)nnn1-c1nonc1N	-2%	u	u	5	0
O=C(CCCNS(=O)(=O)c1ccc(F)cc1)Nc1ccc(F)cc1	0%	-5%	0%	8	3
O=C(CSc1ccc(-c2ccccn2)nn1)N1CCCC1	2%	-10%	20%	25*	43
Cc1cccc(-c2noc(C3CCCCC3)n2)c1	-10%	x	164%	55*	198*
O=C(O)CCCC[C@@H]1CCSS1	x	x	x	-2	11
O=C(Nc1cccc(O)c1)c1ccc(NC(=O)C2CCCO2)cc1 (configuration not stated)	-9%	7%	114%	47*	110*
CC(=O)C[C@H](O)CC(=O)[C@H]1OC(=O)CCCCCCCc2ccccc21	x	u	77%	x	x
CCn1ncc(/C=C/C(=O)C2CC2)c1C	0%	4%	13%	24	+
COc1cccc(NC(=O)C2CCN(C(=O)[C@@H]3Cc4ccccc4CN3C(=O)OC(C)(C)C)CC2)c1	8%	u	10µM*	15	12
O=C(CCc1nc(-c2ccc(Cl)cc2)no1)NCc1ccccc1CN1CCOCC1	x	-16%	-16%	x	x
O=C1CCCC2=C1C1O[C@](CCCCN3C(=O)c4ccccc4C3=O)(Cc3ccccc31)O2	-3%[11.5 µM]	u	u	-2	i
COCCn1c(SCC(=O)Nc2ncc(C)s2)nc2sc3c(c2c1=O)CCC3	7%	-18%	u	25*	38
COc1c(C)cc(C(=O)C2CCCN(C(=O)CCc3scnc3C)C2)cc1C (configuration not stated)	4%	66%	-18%	7	31
SMILES	LmPK inhibitor	Pf growth 96h	Pf growth 48h	CHX counter	Shiga toxin inh
CC(=O)N1CCCc2cc(S(=O)(=O)Nc3ccccc3C)ccc21	1%	0%	-1%	-4	-2
O=C(CNS(=O)(=O)c1ccc(Cl)cc1)OCC(=O)N1CCCc2ccccc21	5%	-9%	15%	1	7
Cc1cc(C(=O)Nc2ccc3c(c2)OCCO3)c2ccccc2n1	0%	-11%	21%	22*	80*
O=C(N/N=C/c1cccnc1)c1ccccc1OCc1ccc(Br)cc1	0%[11.5 µM]	3%	9.3µM*	16	32
CCCC(=O)Nc1nnc(S(=O)(=O)N(CC)c2ccc(OC)cc2)s1	10%	27%	12%	11	-8
COc1ccc(NC(=O)c2noc3c2CCCCC3)cc1	5%	8%	i	42*	83*
Cc1ccc(NC(=S)N2CCCC(c3nc4ccc(C)cc4[nH]3)C2)c(C)c1 (configuration not stated)	5%	4%	34%	10*	6
Cc1ccc(S(=O)(=O)N(CC(=O)NCCSc2ccccn2)c2ccccc2F)cc1	0%	u	u	-6	-4
O=C(c1ccccc1)c1c[nH]c2cc3c(cc2c1=O)OCO3	3%	u	-3%	-1	23
CCCCCCCCCCCCCCCC(=O)OCC(COC(=O)CCCCCCCCCCCCCCC)OC(=O)CCCCCCCCCCCCCCC	x	8%	9%	x	x
COc1ccc(OC)c(-n2c(-c3ccc(C)cc3)n[nH]c2=S)c1	2.5µM*	5%	1%	0	-5
CCc1nnc(SCC(=O)Nc2ccc(F)cc2)o1	1%	u	25%	-1	-14
Cc1ccc(NC(=O)CN(C)S(=O)(=O)c2cccs2)c(Br)c1	2%	-10%	52%	36*	84*
CCn1c(O)c(/C=C2\C=Nc3ccccc32)sc1=O	1%	7.4µM*	82%	34*	78*
O=C(CN(c1ccccc1Cl)S(=O)(=O)c1ccccc1)NCc1ccccc1	-4%	12µM*	u	7	21
CCC(C(=O)O)n1c2ccccc2c2cn[nH]c(=O)c21 (configuration not stated)	7%	14%	6%	-2	15
Cc1cccn2c(=O)c(C=NCCO)c(Nc3ccc(Cl)cc3)nc12	1%	98%	38%	1	-19
N=c1c(C(=O)NCC2CCCO2)cc2c(=O)n3ccccc3nc2n1Cc1ccccc1Cl (configuration not stated)	1%	u	u	-3	-4
CCC(C(=O)O)n1nnc(-c2ccc(OCc3ccccc3)c(OC)c2)n1 (configuration not stated)	4%	4.7µM*	1%	-3	-4
CCc1ccc(NC(=O)c2ccccc2SC)cc1	u	42%	-26%	31*	47
CC(C)c1ccc2nc(SCC(=O)NCC3CCCO3)c(C#N)cc2c1 (configuration not stated)	0%	-20%	19%	23	71*
COC(=O)c1cc(S(=O)(=O)NCc2ccc(Br)cc2)c[nH]1	1%	-1%	9%	-1	-15
Cc1cccc(NC(=O)c2cnc3scc(C)n3c2=O)c1	1%	128%	89%	19*	26*
COc1cc(/C=C2\SC(=S)N(NC(=O)c3ccc(O)c(OC)c3)C2=O)ccc1O	0%	33%	1%[0.00184 µM]	21*	23
O/N=C/c1c[nH]c2ccccc12	0%	3%	17%	-1	-3
